Reference: PubChem BioAssay (Tox21)
Results filed as inconclusive are left out. Calls of active or inactive are those of the source. Unless noted, calls come from the whole dose curve; as a rule, active = well fitted curve in the direction sought with a large enough effect in the repeat runs; inconclusive = weak or mixed curves; inactive = no such curve, though single readings can be large; an effect the other way counts as inactive or inconclusive.

Key:
[1] = qHTS assay to identify small molecule agonists of the peroxisome proliferator-activated receptor delta (PPARd) signaling pathway - cell viability counter screen (AID 743211); note: % is set by controls: 0 for no effect and ±100 for the full control effect; nearly all actives have a fitted effect of over 55% in size
Method in brief: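 Viability was measured as CellTiter-Glo luminescence (30 min, room temperature) in the same wells as the beta-lactamase readout. GeneBLAzer PPARd UAS-bla HEK293H cells received compound after 5 h plating and were incubated 17 h at 37 C.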

[2] = target: Peroxisome proliferator-activated receptor delta (Homo sapiens) (UniProt Q03181); assay: qHTS assay to identify small molecule agonists of the peroxisome proliferator-activated receptor delta (PPARd) signaling pathway (AID 743212; calls by dose curve; note: % is set by controls: 0 for no effect and ±100 for the full control effect)
Peroxisome proliferator-activated receptor delta (Homo sapiens), sequence (Q03181 whole entry, looked up): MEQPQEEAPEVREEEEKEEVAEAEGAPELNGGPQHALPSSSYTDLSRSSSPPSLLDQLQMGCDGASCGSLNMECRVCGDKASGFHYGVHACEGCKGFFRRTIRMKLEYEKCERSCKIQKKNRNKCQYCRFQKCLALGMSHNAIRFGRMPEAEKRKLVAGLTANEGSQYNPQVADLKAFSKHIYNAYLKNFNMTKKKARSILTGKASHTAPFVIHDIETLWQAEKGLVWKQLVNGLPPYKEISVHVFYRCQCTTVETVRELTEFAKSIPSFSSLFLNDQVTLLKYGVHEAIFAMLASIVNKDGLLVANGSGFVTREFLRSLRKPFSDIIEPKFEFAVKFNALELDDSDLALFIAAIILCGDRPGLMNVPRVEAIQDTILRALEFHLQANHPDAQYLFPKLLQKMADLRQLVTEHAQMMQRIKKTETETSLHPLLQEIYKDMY
Method in brief: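 Beta-lactamase reporter read by fluorescence (LiveBLAzer B/G FRET, 2 h, room temperature). Test agents, in DMSO, incubated at 37 C with PPARd-bla HEK293H cells.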

[3] = qHTS assay to identify small molecule antagonists of the peroxisome proliferator-activated receptor delta (PPARd) signaling pathway - cell viability counter screen (AID 743213); note: % is set by controls: 0 for no effect and ±100 for the full control effect; nearly all actives have a fitted effect of over 50% in size
Method in brief: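 Agonist-stimulated (L165041, 300 nM final) HEK293H PPARd UAS-bla cells are exposed to compounds for 17 h at 37 C, and ATP-based luminescence (CellTiter-Glo) from the same wells reports cytotoxicity.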

[4] = qHTS assay to identify small molecule antagonists of the farnesoid-X-receptor (FXR) signaling pathway - cell viability counter screen (AID 743221; active = well fitted cell-killing curve with a large enough effect in the repeat runs, not every such curve was filed as active; note: % is set by controls: 0 for no effect and ±100 for the full control effect; nearly all actives have a fitted effect of over 50% in size)
Method in brief: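 Cytotoxicity counter screen run in the FXR-bla reporter wells: HEK 293T cells exposed to compound with 50 uM (final) chenodeoxycholic acid for 16 h, 37 C, then viability measured by CellTiter-Glo luminescence after 30 min, room temperature.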

[5] = target: Vitamin D3 receptor (Homo sapiens) (UniProt P11473); assay: qHTS assay to identify small molecule agonists of the vitamin D receptor (VDR) signaling pathway (AID 743222; calls by dose curve; note: % is set by controls: 0 for no effect and ±100 for the full control effect)
Vitamin D3 receptor (Homo sapiens), sequence (P11473 whole entry, looked up): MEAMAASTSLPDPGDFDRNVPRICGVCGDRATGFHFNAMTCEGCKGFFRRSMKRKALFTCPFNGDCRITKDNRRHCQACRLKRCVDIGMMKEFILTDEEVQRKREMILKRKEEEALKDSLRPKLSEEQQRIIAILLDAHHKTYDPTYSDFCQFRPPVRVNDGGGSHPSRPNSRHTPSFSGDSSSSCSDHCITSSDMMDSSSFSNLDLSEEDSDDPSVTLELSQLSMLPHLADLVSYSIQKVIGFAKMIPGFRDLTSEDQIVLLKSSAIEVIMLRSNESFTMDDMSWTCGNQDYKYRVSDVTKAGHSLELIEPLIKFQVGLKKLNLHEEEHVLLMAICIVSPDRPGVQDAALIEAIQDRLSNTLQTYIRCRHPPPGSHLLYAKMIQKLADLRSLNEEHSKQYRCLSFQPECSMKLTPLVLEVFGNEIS
Method in brief: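 Tox21 cell reporter format: VDR-bla line, 16 h compound exposure in 5% CO2 at 37C, then fluorescence intensity after 2 h with LiveBLAzer B/G FRET substrate.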

[6] = target: Vitamin D3 receptor (Homo sapiens) (UniProt P11473); assay: qHTS assay to identify small molecule antagonists of the vitamin D receptor (VDR) signaling pathway (AID 743223; active = well fitted inhibition curve with a large enough effect in the signal ratio in the repeat runs, not every such curve was filed as active; the % refers to the signal ratio; note: % is set by controls: 0 for no effect and ±100 for the full control effect)
Method in brief: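 Antagonist mode: compound added to VDR-bla cells alongside agonist 1alpha,25-dihydroxyvitamin D3 (3 nM final), incubation 16 h at 37C. Read-out is LiveBLAzer FRET fluorescence, 2 h at room temperature.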

[7] = qHTS assay to identify small molecule agonists of the vitamin D receptor (VDR) signaling pathway - cell viability counter screen (AID 743224); note: series mostly up to about 63 µM; % is set by controls: 0 for no effect and ±100 for the full control effect; nearly all actives have a fitted effect of over 50% in size
Method in brief: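 CellTiter-Glo viability readout on VDR-bla cells, measured after 16 h of compound treatment at 37C in the same wells.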

[8] = qHTS assay to identify small molecule antagonists of the vitamin D receptor (VDR) signaling pathway - cell viability counter screen (AID 743225); note: % is set by controls: 0 for no effect and ±100 for the full control effect; nearly all actives have a fitted effect of over 50% in size
Method in brief: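 Cytotoxicity counter screen read by CellTiter-Glo luminescence (30 min, room temperature) in the same wells as the VDR-bla antagonist readout. HEK 293T VDR-UAS-bla cells had 16 h at 37C with compound and 3 nM (final) 1-alpha,25-dihydroxyvitamin D3, then 2 h with FRET substrate.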

[9] = qHTS assay to identify small molecule agonists of the NFkB signaling pathway (AID 1159509; active = well fitted curve in the direction sought with a large enough effect in the signal ratio in the repeat runs, not every such curve was filed as active; the % refers to the signal ratio; note: series mostly up to about 61 µM; % is set by controls: 0 for no effect and ±100 for the full control effect)
Method in brief: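 Beta-lactamase reporter assay run in quantitative high-throughput format on an NF-kB-responsive ME-180 line, with 5 hr compound treatment and a FRET-based blue/green fluorescence readout.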

[10] = qHTS assay to identify small molecule agonists of the NFkB signaling pathway - cell viability counter screen (AID 1159515; calls by dose curve; note: series mostly up to about 61 µM; % is set by controls: 0 for no effect and ±100 for the full control effect; nearly all actives have a fitted effect of over 55% in size)
Method in brief: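 Tox21 library compounds were tested for cytotoxicity against NFkB-bla ME-180 cells during a 5 hr exposure at 37 C. CellTiter-Glo luminescence served as the viability read-out.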

[11] = qHTS assay to identify small molecule agonists of the endoplasmic reticulum stress response signaling pathway (AID 1159516; active = well fitted activation curve with a large enough effect in the signal ratio in the repeat runs, not every such curve was filed as active; the % refers to the signal ratio; note: % is set by controls: 0 for no effect and ±100 for the full control effect)
Method in brief: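 Fluorescence at 460 and 530 nm (405 nm excitation) reports beta-lactamase from an ER stress response element in HeLa cells treated 5 hr at 37 C.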

[12] = qHTS assay to identify small molecule agonists of the endoplasmic reticulum stress response signaling pathway - cell viability counter screen (AID 1159517; calls by dose curve)
Method in brief: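 Cytotoxicity of test compounds toward ESRE-bla HeLa cells was assessed after 5 hr exposure. The luminescent CellTiter-Glo signal was measured 30 min after reagent addition.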

[13] = qHTS assay to identify small molecule antagonists of the retinoid-related orphan receptor gamma (ROR-gamma) signaling pathway - cell viability counter screen (AID 1159520)
Method in brief: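 Tet-on ROR gamma CHO cells (1,000/well) were plated 4 hr, given compounds in DMSO for 2 hr at 37 C, then induced with 1 uM final doxycycline for 16 hr. Viability was read as ATP by CellTiter-Glo luminescence after 30 min.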

[14] = target: Nuclear receptor ROR-gamma (Homo sapiens) (UniProt P51449); assay: qHTS assay to identify small molecule antagonists of the retinoid-related orphan receptor gamma (ROR-gamma) signaling pathway (AID 1159521)
Method in brief: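 Antagonist read-out: drop in luminescence (ONE-Glo) from an RORE-LUC reporter in CHO cells with doxycycline-inducible ROR-gamma; 2 hr compound pretreatment, 1 uM doxycycline, 16 hr incubation at 37 C.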

[15] = qHTS assay to identify small molecule agonists of the AP-1 signaling pathway - cell viability counter screen (AID 1159525; calls by dose curve; note: nearly all actives have a fitted effect of over 55% in size)
Method in brief: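 Each titration point was normalised to DMSO and tetra n-octyl ammonium bromide controls. The read was Cell Titer Glo luminescence after 30 min at RT, following 5 h compound exposure of ME-180 AP-1-bla cells at 37 °C.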

[16] = qHTS assay to identify small molecule agonists of the AP-1 signaling pathway (AID 1159526; calls by dose curve; note: % is set by controls: 0 for no effect and ±100 for the full control effect)
[17] = target: Peroxisome proliferator-activated receptor delta (Homo sapiens) (UniProt Q03181); assay: qHTS assay to identify small molecule antagonists of the peroxisome proliferator-activated receptor delta (PPARd) signaling pathway (AID 743215; active = well fitted inhibition curve with a large enough effect in the signal ratio in the repeat runs, not every such curve was filed as active; the % refers to the signal ratio)
Method in brief: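 Here, a reporter line (HEK293H, beta-lactamase under a UAS) measures PPARd signaling. Compounds are tested against agonist L165041 at 300 nM final concentration over 17 h at 37 C, with fluorescence read after substrate.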

[18] = target: Bile acid receptor (Homo sapiens) (UniProt Q96RI1); assay: qHTS assay to identify small molecule antagonists of the farnesoid-X-receptor (FXR) signaling pathway (AID 743217; active = well fitted inhibition curve with a large enough effect in the signal ratio in the repeat runs, not every such curve was filed as active; the % refers to the signal ratio; note: potency is the fitted concentration of half-maximal effect)
Bile acid receptor (Homo sapiens), sequence (Q96RI1 whole entry, looked up): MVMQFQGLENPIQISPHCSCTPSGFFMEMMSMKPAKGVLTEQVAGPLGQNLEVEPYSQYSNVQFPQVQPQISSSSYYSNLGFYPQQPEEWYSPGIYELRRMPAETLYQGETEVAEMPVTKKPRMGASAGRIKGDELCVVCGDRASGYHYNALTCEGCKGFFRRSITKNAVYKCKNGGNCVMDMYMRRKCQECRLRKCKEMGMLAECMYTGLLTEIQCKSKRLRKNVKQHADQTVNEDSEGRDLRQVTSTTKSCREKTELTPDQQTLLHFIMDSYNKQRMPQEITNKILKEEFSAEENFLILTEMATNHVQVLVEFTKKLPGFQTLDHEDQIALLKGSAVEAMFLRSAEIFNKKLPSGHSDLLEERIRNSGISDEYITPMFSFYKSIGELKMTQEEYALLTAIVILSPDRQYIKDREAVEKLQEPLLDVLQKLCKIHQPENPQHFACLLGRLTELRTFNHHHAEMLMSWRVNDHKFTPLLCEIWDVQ
Method in brief: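 Test compounds are pin-transferred onto FXR-bla HEK 293T cells, then chenodeoxycholic acid is added at 50 uM final. After 16 h at 37 °C, LiveBLAzer B/G substrate is applied for 2 h at room temperature and fluorescence read.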

[19] = qHTS assay to identify small molecule agonists of the farnesoid-X-receptor (FXR) signaling pathway - cell viability counter screen (AID 743218); note: % is set by controls: 0 for no effect and ±100 for the full control effect; nearly all actives have a fitted effect of over 45% in size
Method in brief: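 Quantitative HTS counter screen measuring ATP-based viability via CellTiter-Glo luminescence in HEK 293T cells carrying a UAS-driven beta-lactamase reporter, after 16 h compound exposure at 37 C.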

[20] = target: Bile acid receptor (Homo sapiens) (UniProt Q96RI1); assay: qHTS assay to identify small molecule agonists of the farnesoid-X-receptor (FXR) signaling pathway (AID 743220; active = well fitted activation curve with a large enough effect in the signal ratio in the repeat runs, not every such curve was filed as active; the % refers to the signal ratio; note: % is set by controls: 0 for no effect and ±100 for the full control effect)
Method in brief: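 FXR-UAS-bla HEK 293T cells carrying a UAS-driven beta-lactamase reporter were plated for 5 h at 37C/5% CO2, then exposed to DMSO-dissolved Tox21 10K compounds for 16 h at 37C. A LiveBLAzer B/G FRET substrate was loaded for 2 h at room temperature before fluorescence reading.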

CCOCCOCCOCC
inactive: outcome [1] | outcome [2] | outcome [3] | outcome [4] | outcome [5] | outcome [6] | Potency [7] | outcome [8] | outcome [9] | outcome [10] | outcome [11] | Potency [12] | outcome [13] | outcome [14] | outcome [15] | outcome [16]

C=C(C)C(=O)OCCOP(=O)(O)OCCOC(=O)C(=C)C
inactive: outcome [1] | outcome [2] | outcome [17] | Potency [18] | Potency [19] | Potency [20] | outcome [4] | Potency [7] | outcome [9] | outcome [10] | outcome [11] | Potency [12] | outcome [13] | outcome [14] | outcome [15] | outcome [16]

CC(C)=O
inactive: outcome [1] | outcome [2] | outcome [3] | outcome [4] | outcome [5] | outcome [9] | outcome [10] | outcome [11] | Potency [12] | outcome [13] | outcome [14] | outcome [15] | outcome [16]

COc1ccc2nc(SCc3ncc(C)c(OC)c3C)[nH]c2c1
inactive: outcome [1] | outcome [2] | outcome [3] | outcome [17] | outcome [4] | Potency [7] | outcome [8] | outcome [9] | outcome [10] | outcome [11] | Potency [12] | outcome [13] | outcome [14] | outcome [15] | outcome [16]

O=C(/N=N/C(=O)OCc1ccccc1)OCc1ccccc1
inactive: outcome [1] | outcome [2] | outcome [3] | outcome [17] | outcome [4] | outcome [5] | Potency [7] | outcome [8] | outcome [9] | outcome [10] | outcome [11] | Potency [12] | outcome [13] | outcome [14] | outcome [15] | outcome [16]

Cc1ccccc1OCC(O)CO (stereo not drawn)
inactive: outcome [1] | outcome [2] | outcome [3] | outcome [17] | Potency [19] | outcome [4] | outcome [6] | Potency [7] | outcome [8] | outcome [9] | outcome [10] | outcome [11] | Potency [12] | outcome [13] | outcome [14] | outcome [15] | outcome [16]

COc1cc(NS(=O)(=O)c2ccc(N)cc2)nc(OC)n1
inactive: outcome [1] | outcome [2] | outcome [3] | outcome [17] | outcome [5] | outcome [6] | outcome [8] | outcome [9] | outcome [10] | outcome [11] | Potency [12] | outcome [13] | outcome [14] | outcome [15] | outcome [16]

CCOC(=O)[C@H](CCc1ccccc1)N[C@@H](C)C(=O)N1C(=O)N(C)C[C@H]1C(=O)O
inactive: outcome [1] | outcome [2] | outcome [3] | outcome [17] | Potency [19] | outcome [4] | Potency [7] | outcome [8] | outcome [9] | outcome [10] | outcome [11] | Potency [12] | outcome [13] | outcome [14] | outcome [15] | outcome [16]

O=S(O)(O)=S
inactive: activity change, negative = cytotoxicity [1] 0.0962% [at 5.95 µM] | activation [2] 0.0872% [at 5.95 µM] | viability change, negative = cytotoxic [3] -0.861% [at 6.26 µM] | ratio activity, negative = inhibition [17] 3.14% [at 6.26 µM] | viability change, negative = cytotoxic [19] 3.63% [at 5.95 µM] | activity change, negative = cytotoxicity [4] 6.74% [at 5.95 µM] | activity change, negative = cytotoxicity [7] -0.106% [at 5.95 µM] | viability change, negative = cytotoxic [8] 4.99% [at 6.95 µM] | activation [9] -0.163% [at 6.95 µM] | activity, negative = cytotoxic [10] 0.146% [at 6.95 µM] | activation [11] 0.601% [at 6.95 µM] | activity change, negative = cytotoxicity [12] -2.33% [at 6.95 µM] | activity, negative = cytotoxicity [13] 8.82% [at 8.39 µM] | activity change, negative = inhibition [14] 6.6% [at 8.39 µM] | viability change, negative = cytotoxic [15] 1.76% [at 6.97 µM] | activation [16] 11.4% [at 6.97 µM]

CC(C)OC(=O)CCCCC(=O)OC(C)C
inactive: outcome [1] | outcome [2] | outcome [3] | Potency [20] | outcome [4] | outcome [5] | outcome [6] | outcome [8] | outcome [9] | outcome [10] | outcome [11] | Potency [12] | outcome [13] | outcome [14] | outcome [15] | outcome [16]
active: Potency [18] 24.6 µM

COc1ccc(C2CNC(=O)C2)cc1OC1CCCC1 (stereo not drawn)
inactive: outcome [1] | outcome [2] | outcome [3] | outcome [17] | Potency [19] | outcome [4] | outcome [8] | outcome [9] | outcome [10] | outcome [11] | Potency [12] | outcome [13] | outcome [14] | outcome [15] | outcome [16]

Cc1[nH]cnc1-c1ccc(Cl)cc1
inactive: outcome [1] | outcome [2] | outcome [3] | outcome [17] | Potency [19] | outcome [4] | outcome [8] | outcome [9] | outcome [10] | outcome [11] | Potency [12] | outcome [13] | outcome [14] | outcome [15] | outcome [16]

CC[C@H](C)C(=O)O[C@H]1C[C@H](O)C=C2C=C[C@H](C)[C@H](CC[C@@H](O)C[C@@H](O)CC(=O)O)[C@H]21
inactive: outcome [1] | outcome [2] | outcome [3] | outcome [17] | Potency [19] | outcome [4] | outcome [5] | outcome [8] | outcome [9] | outcome [10] | outcome [11] | Potency [12] | outcome [13] | outcome [14] | outcome [15] | outcome [16]

CCc1ccc(C=O)cc1
inactive: outcome [1] | outcome [2] | outcome [3] | outcome [17] | outcome [4] | outcome [6] | outcome [8] | outcome [9] | outcome [10] | outcome [11] | Potency [12] | outcome [13] | outcome [14] | outcome [15] | outcome [16]
